According to PubChem BioAssay (NCATS):
Where “and” joins values, the source holds several entries; their conditions need not be identical. Equal values may be shown once. Records with an inconclusive call do not appear. Calls of active or inactive are those of the source. Calls follow the shape of the dose curve; as a rule, active = well fitted curve in the direction sought with a large enough effect; inconclusive = small, poorly fitted or top-dose-only effect, or another doubt; inactive = no such curve, though single readings can be large; an effect the other way counts as inactive or inconclusive.

Key:
[1] = tested on: CRL-7250; test: Cytotoxic Profiling of Annotated Libraries Using Quantitative High-Throughput Screening (AID 1296008); settings: Five cell lines viability, CellTiter-Glo ATP luminescence, 48-72 h; max response: stronger effect = lower value; also: nearly all actives have a fitted effect of over 60% in size; as to max response: % is scaled to controls: 0 for no effect and ±100 for the full control effect
Summary of the method: (§1)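 Cytotoxicity was measured as CellTiter-Glo ATP luminescence, read after 10 min at room temperature. Compound treatment of the cells lasted 48 or 72 hr at 37 degrees Celsius in a qHTS format.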

[2] = tested on: HEK293; test: as above; settings: Five cell lines viability, CellTiter-Glo ATP luminescence, 48-72 h; max response: stronger effect = lower value
Summary of the method: as §1

[3] = tested on: HaCat; test: as above; settings: Five cell lines viability, CellTiter-Glo ATP luminescence, 48-72 h; max response: stronger effect = lower value
Summary of the method: as §1

[4] = tested on: KB-3-1; test: as above; settings: Five cell lines viability, CellTiter-Glo ATP luminescence, 48-72 h; max response: stronger effect = lower value
Summary of the method: as §1

[5] = tested on: NIH3T3; test: as above; settings: Five cell lines viability, CellTiter-Glo ATP luminescence, 48-72 h; max response: stronger effect = lower value
Summary of the method: as §1

[6] = tested on: HACAT; test: qHTS assay to identify novel small-molecules to repurpose for Merkel cell carcinoma treatment (AID 1296009); settings: MCC and control cell lines, CellTiter-Glo viability, 72 h; at 44.8 µM (top of the series) unless noted; also: nearly all actives have a fitted effect of over 60% in size
Summary of the method: (§2)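 Cell viability, measured as CellTiter-Glo luminescence, was normalized between DMSO and no-cell wells. The cells had been exposed to 8- or 11-point compound dilutions for 72 hr at 37 degree celsius.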

[7] = tested on: HEK293T; test: as above; settings: MCC and control cell lines, CellTiter-Glo viability, 72 h; at 44.8 µM (top of the series) unless noted
Summary of the method: as §2

[8] = tested on: MCC-13; test: as above; settings: MCC and control cell lines, CellTiter-Glo viability, 72 h; series mostly up to 46 µM
Summary of the method: as §2

[9] = tested on: MCC-26; test: as above; settings: MCC and control cell lines, CellTiter-Glo viability, 72 h; series mostly up to 46 µM
Summary of the method: as §2

[10] = tested on: MKL-1; test: as above; settings: MCC and control cell lines, CellTiter-Glo viability, 72 h; series mostly up to 46 µM
Summary of the method: as §2

[11] = tested on: MKL-2; test: as above; settings: MCC and control cell lines, CellTiter-Glo viability, 72 h; series mostly up to 46 µM
Summary of the method: as §2

[12] = tested on: UISO; test: as above; settings: MCC and control cell lines, CellTiter-Glo viability, 72 h; series mostly up to 46 µM
Summary of the method: as §2

[13] = tested on: WaGa; test: as above; settings: MCC and control cell lines, CellTiter-Glo viability, 72 h; series mostly up to 46 µM
Summary of the method: as §2

[14] = tested on: C33A; test: Primary qHTS to identify gynecologic anti-cancer compounds using libraries of approved drugs and bioactive compounds (AID 1345084); settings: Gynecologic cancer cell panel viability, ATPlite luminescence, 48 h; series mostly up to 57.5 µM; also: % is scaled to controls: 0 for no effect and ±100 for the full control effect; nearly all actives have a fitted effect of over 55% in size
Summary of the method: (§3)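 48 h compound exposure at 37 C, 5% CO2; five-point qHTS. ATPlite luminescence readout of cell ATP.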

[15] = tested on: CAOV3; test: as above; settings: Gynecologic cancer cell panel viability, ATPlite luminescence, 48 h; series mostly up to 57.5 µM
Summary of the method: as §3

[16] = tested on: CASKI; test: as above; settings: Gynecologic cancer cell panel viability, ATPlite luminescence, 48 h; series mostly up to 57.5 µM
Summary of the method: as §3

[17] = tested on: Es-2; test: as above; settings: Gynecologic cancer cell panel viability, ATPlite luminescence, 48 h; series mostly up to 57.5 µM
Summary of the method: as §3

[18] = tested on: HeLa; test: as above; settings: Gynecologic cancer cell panel viability, ATPlite luminescence, 48 h; series mostly up to 57.5 µM
Summary of the method: as §3

[19] = tested on: W2; test: qHTS profiling for inhibitors of Plasmodium falciparum proliferation (AID 504749); also: nearly all actives have a fitted effect of over 60% in size; also: potency is read from the fitted curve at half-maximal effect; settings: P. falciparum in erythrocytes, SYBR Green DNA, 72 h; series mostly up to 28.7 µM
Summary of the method: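 SYBR Green fluorescence of parasite DNA, read after lysis and overnight dark incubation, measured growth over 72 h in erythrocyte culture at 0.3% parasitemia and 2.5% hematocrit. Data normalised to DMSO and 0.29 uM artemisinin, with plate-drift correction.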

[20] = tested on: NIH3T3; test: qHTS assay to identify novel small-molecules to repurpose for Merkel cell carcinoma treatment (AID 1296009); settings: MCC and control cell lines, CellTiter-Glo viability, 72 h; at 44.8 µM (top of the series) unless noted; also: nearly all actives have a fitted effect of over 60% in size
Summary of the method: as §2

C=CCn1c(=O)n([C@@H]2O[C@H](CO)[C@@H](O)[C@H]2O)c2nc(N)[nH]c(=O)c21
inactive: max response [1] -6.63% | outcome [2] | outcome [3] | max response [4] 17% | max response [5] 4.38% | outcome [6] | outcome [7] | Potency [8] | Potency [9] | Potency [10] | Potency [11] | Potency [12] | Potency [13] | Potency [14] | Potency [15] | Potency [16] | Potency [17] | Potency [18]

C[C@@H](O)[C@H](N)C(=O)O
inactive: max response [1] -2.34% | outcome [2] | outcome [3] | max response [4] 1.86% | max response [5] -1.06% | outcome [6] inactive [at 17.4 µM] | outcome [7] inactive [at 17.4 µM] | Potency [8] | Potency [9] | Potency [10] | Potency [11] | Potency [12] | Potency [13] | Potency [14] | Potency [15] | Potency [16] | Potency [17] | Potency [18]

CC1(C)[C@@H]2CC[C@@]1(C)C(=O)C2
inactive: Potency [19] | outcome [1] | outcome [2] | outcome [3] | max response [4] -13.1% | max response [5] -6.56% | outcome [6] | outcome [7] | Potency [8] | Potency [9] | Potency [10] | Potency [11] | Potency [12] | Potency [13] | Potency [14] | Potency [15] | Potency [16] | Potency [17] | Potency [18]

N[C@H]1C(O)O[C@H](CO)[C@@H](O)[C@@H]1O (some centres undefined)
inactive: max response [1] -7.05% | outcome [2] | outcome [3] | max response [4] 2.62% | max response [5] -13.4% | outcome [6] | outcome [7] | Potency [8] | Potency [9] | Potency [10] | Potency [11] | Potency [12] | Potency [13] | Potency [14] | Potency [15] | Potency [16] | Potency [17] | Potency [18]

O=C(O)[C@H](O)c1ccccc1
inactive: max response [1] -7.55% | outcome [2] | outcome [3] | max response [4] 5.08% | outcome [5] | outcome [6] | outcome [7] | Potency [8] | Potency [9] | Potency [10] | Potency [11] | outcome [20] | Potency [12] | Potency [13] | Potency [14] | Potency [16] | Potency [17] | Potency [18]

CCC(=O)Nc1ccc(O)cc1
inactive: Potency [19] | max response [1] -0.238% | outcome [2] | outcome [3] | max response [4] 18.3% | max response [5] 0.658% | outcome [6] | outcome [7] | Potency [8] | Potency [9] | Potency [10] | Potency [11] | Potency [12] | Potency [13] | Potency [14] | Potency [15] | Potency [16] | Potency [17] | Potency [18]

O=C(O)c1ccccc1-c1ccc(C(F)(F)F)cc1
inactive: Potency [19] | outcome [1] | outcome [2] | outcome [3] | max response [4] -5.64% | max response [5] -3.57% | outcome [6] | outcome [7] | Potency [8] | Potency [9] | Potency [10] | Potency [11] | Potency [12] | Potency [13] | Potency [14] | Potency [15] | Potency [16] | Potency [17] | Potency [18]

CCCCCCCCCCCCOS(=O)(=O)O
inactive: Potency [19] | outcome [1] | outcome [2] | outcome [3] | max response [4] 16.2% | outcome [5] | outcome [6] | outcome [7] | Potency [8] | Potency [9] | Potency [10] | Potency [11] | outcome [20] | Potency [12] | Potency [13] | Potency [14] | Potency [15] | Potency [16] | Potency [17] | Potency [18]

CC(O)CN(CCN(CC(C)O)CC(C)O)CC(C)O (centres undefined)
inactive: Potency [19] | max response [1] 4.33% | outcome [2] | outcome [3] | max response [4] -16.3% | outcome [5] | outcome [6] | outcome [7] | Potency [8] | Potency [9] | Potency [10] | Potency [11] | outcome [20] | Potency [12] | Potency [13] | Potency [14] | Potency [16] | Potency [17] | Potency [18]

O=C1O[C@H]([C@@H](O)CO)C(O)=C1O
inactive: Potency [19] | max response [1] 0.399% | outcome [2] | outcome [3] | max response [4] -6.89% and 6.42% | outcome [5] | outcome [6] | outcome [7] | Potency [8] | Potency [9] | Potency [10] | Potency [11] | outcome [20] | Potency [12] | Potency [13] | Potency [14] | Potency [15] | Potency [16] | Potency [17] | Potency [18]

OCC(CO)N[C@H]1C[C@](O)(CO)[C@@H](O)[C@H](O)[C@H]1O
inactive: max response [1] -4.94% | outcome [2] | outcome [3] | max response [4] -14.4% | max response [5] 3.34% | outcome [6] | outcome [7] | Potency [8] | Potency [9] | Potency [10] | Potency [11] | Potency [12] | Potency [13] | Potency [14] | Potency [16] | Potency [17] | Potency [18]

NCCNCCNCCN
inactive: Potency [19] | max response [1] 1.87% | outcome [2] | outcome [3] | max response [4] -5.28% | max response [5] -1.13% | outcome [6] | outcome [7] | Potency [8] | Potency [9] | Potency [10] | Potency [11] | Potency [12] | Potency [13] | Potency [14] | Potency [15] | Potency [16] | Potency [17] | Potency [18]

Cc1c(Cl)cccc1Nc1ccccc1C(=O)O
active: Potency [19] 9.53 µM
inactive: outcome [1] | outcome [2] | outcome [3] | max response [4] -2.57% | outcome [5] | outcome [6] | outcome [7] | Potency [8] | Potency [9] | Potency [10] | Potency [11] | outcome [20] | Potency [12] | Potency [13] | Potency [14] | Potency [15] | Potency [16] | Potency [17] | Potency [18]
